Assay [1] has as its system DLD1. Nature of the assay: cell viability (CellTiter-Glo) relative to plate median (fraction of plate median); higher = more viable cells. Particulars: 5 µM; treatment time 24 h; reporter: 7TFP. The method, boiled down:
(§1)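 Values are well luminescence normalised to the plate median, from either a firefly luciferase or a CellTiterGlo readout on parallel plates. The cells, colorectal cancer lines stably transduced with lentiviral 7TFP or TCF4/Wnt firefly luciferase reporters, were treated with library compounds at a final 5 µM for 24 h. The mean of two independent replicates is listed.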
Background: In ATP-based viability assays light output follows the ATP content of the culture.

Assay [2] deals with HCT116. Described as above. Particulars: 5 µM; treatment time 24 h; reporter: TCF4/Wnt. The method, boiled down:
as §1

Assay [3] relates to SW480. The assay is described as above. As to conditions: 5 µM; treatment time 24 h; reporter: 7TFP. The method, boiled down: as §1
Assay [4] relates to DLD1. Nature of the assay: TCF/Wnt firefly luciferase reporter signal relative to plate median (fraction of plate median); higher = higher Wnt reporter signal. Particulars: 5 µM; treatment time 24 h; reporter: 7TFP. In a few lines:
as §1
In general terms: A reporter such as luciferase makes a cellular process visible.

For assay [5], the system named is SW480. Described as above. As to conditions: 5 µM; treatment time 24 h; reporter: 7TFP. The method, boiled down: as §1

± gives the standard deviation of the averaged measurements.

Regarding `COc1ccc(C(=O)c2ccc(O)cc2)c(O)c1O`, the cell viability in assay [1] stood at 1.015 ± 0.0071; in assay [2] it was 0.971 ± 0.028; in assay [3] it was 1.04 ± 0.078. Also, the “TCF/Wnt firefly luciferase reporter signal” value in assay [4] was 1.03 ± 0.028; in assay [5] it was 1.06 ± 0.057.

Take `CN(C)C(=N)NC(=N)N`: the cell viability in assay [1] is 0.966 ± 0.076; in assay [2], 1.003 ± 0.0099; in assay [3] it was 1.01 ± 0.025. The “TCF/Wnt firefly luciferase reporter signal” value in assay [4] is 1.03 ± 0.13; in assay [5], 1 ± 0.054.

With `C=C(C)[C@@H]1CC[C@]2(CO)CC[C@]3(C)[C@H](CC[C@@H]4[C@@]5(C)CC[C@H](O)C(C)(C)[C@@H]5CC[C@]43C)[C@@H]12`, the cell viability in assay [1] is 0.995 ± 0.064; in assay [2], 0.973 ± 0.053; in assay [3], 0.978 ± 0.027. For the same compound, the “TCF/Wnt firefly luciferase reporter signal” value came out at 1.135 ± 0.0071 in assay [4] and 1.045 ± 0.0071 in assay [5].

In the case of `C[C@@H]1CC[C@H]2C(C)(C)[C@H]3C[C@@]12CC[C@@]3(C)O`, the cell viability stood at 1.02 ± 0.029 in assay [1], 1.07 ± 0.057 in assay [2] and 1.03 ± 0.021 in assay [3]. Also, the figures for the “TCF/Wnt firefly luciferase reporter signal” value in assay [4] and in assay [5] were 1.03 ± 0.014 and 0.94 ± 0.083, respectively.

As to `CC(=O)OCC(CCn1cnc2cnc(N)nc21)COC(C)=O`, the cell viability in assay [1] was 0.9935 ± 0.0021; in assay [2] it was 0.97 ± 0.04; in assay [3], 0.9805 ± 0.0092. In addition, the entries for the “TCF/Wnt firefly luciferase reporter signal” value in assay [4] and in assay [5] were 0.984 ± 0.052 and 1.025 ± 0.0071, respectively.

For `C/C1=C2/[N-][C@H]([C@H](CC(N)=O)[C@@]2(C)CCC(=O)NC[C@@H](C)OP(=O)([O-])O[C@H]2[C@@H](O)[C@@H](n3cnc4cc(C)c(C)cc43)O[C@@H]2CO)[C@]2(C)N=C(/C(C)=C3N=C(/C=C4N=C1[C@@H](CCC(N)=O)C\4(C)C)[C@@H](CCC(N)=O)[C@]\3(C)CC(N)=O)[C@@H](CCC(N)=O)[C@]2(C)CC(N)=O.[CH2-][C@H]1O[C@H](n2cnc3c(N)ncnc32)[C@@H](O)[C@H]1O.[Co+3]`, the cell viability was 0.933 ± 0.021 in assay [1], 0.964 ± 0.18 in assay [2] and 0.998 ± 0.045 in assay [3]. The “TCF/Wnt firefly luciferase reporter signal” value was 0.968 ± 0.13 in assay [4] and 0.971 ± 0.2 in assay [5].

As for `COC(=O)C1=CO[C@@H](O[C@@H]2O[C@H](CO)[C@@H](O)[C@H](O)[C@H]2O)[C@@H]2[C@@H](C)CC(=O)[C@]12O`, the results for the cell viability in assay [1], in assay [2] and in assay [3] were 0.871 ± 0.067, 0.88 ± 0.17 and 0.988 ± 0.06, respectively. The “TCF/Wnt firefly luciferase reporter signal” value in assay [4] amounted to 1.04 ± 0.19; in assay [5], 1.08 ± 0.035.

In the case of `C[C@@H]1CC[C@@]2(OC1)O[C@H]1C[C@H]3[C@@H]4CC=C5C[C@@H](O)CC[C@]5(C)[C@H]4CC[C@]3(C)[C@H]1[C@@H]2C`, the cell viability stood at 1.01 ± 0.14 in assay [1], 0.973 ± 0.025 in assay [2] and 0.93 ± 0.046 in assay [3]. The “TCF/Wnt firefly luciferase reporter signal” value in assay [4] is 0.89 ± 0.063; in assay [5], 0.998 ± 0.06.

`N=C(NCCCCCCNC(=N)NC(=N)Nc1ccc(Cl)cc1)NC(=N)Nc1ccc(Cl)cc1`: the cell viability in assay [1] came out at 0.952 ± 0.031; in assay [2], 1.02 ± 0.11; in assay [3], 1.07 ± 0.028. Moreover, the “TCF/Wnt firefly luciferase reporter signal” value stood at 1.07 ± 0.021 in assay [4] and 0.851 ± 0.052 in assay [5].

Consider `CC(=O)N1CCN(c2ccc(OCC3COC(Cn4ccnc4)(c4ccc(Cl)cc4Cl)O3)cc2)CC1` (stereo not given), for which the cell viability came out at 0.997 ± 0.033 in assay [1], 0.9685 ± 0.005 in assay [2] and 0.901 ± 0.012 in assay [3]. Besides, the results for the “TCF/Wnt firefly luciferase reporter signal” value in assay [4] and in assay [5] were 1.05 ± 0.05 and 1.01 ± 0.061, respectively.

Take `CC(=O)OCC(OC(C)=O)C(OC(C)=O)C(OC(C)=O)C(OC(C)=O)C(COC(C)=O)OC(C)=O` (stereo not given): the cell viability was 1.06 ± 0.071 in assay [1], 1 ± 0.066 in assay [2] and 1.045 ± 0.0071 in assay [3]. Further, the results for the “TCF/Wnt firefly luciferase reporter signal” value in assay [4] and in assay [5] were 0.987 ± 0.047 and 0.96 ± 0.037, respectively.

Consider `COc1ccc2c3c1O[C@H]1C[C@@H](O)C=C[C@@]31CCN(C)C2`, for which the cell viability in assay [1] amounted to 1.04 ± 0.05; in assay [2] it was 1 ± 0.081; in assay [3], 1.03 ± 0.045. For the same compound, the figures for the “TCF/Wnt firefly luciferase reporter signal” value in assay [4] and in assay [5] were 0.9965 ± 0.0021 and 1.05, respectively.

For the compound `O=C(O)C(S)C(S)C(=O)O` (stereo not given), the cell viability in assay [1] stood at 1.04 ± 0.05; in assay [2], 1.03 ± 0.099; in assay [3], 1.01 ± 0.096. Besides, the “TCF/Wnt firefly luciferase reporter signal” value in assay [4] was determined as 0.904 ± 0.1; in assay [5] it was 1.004 ± 0.0078.

`Cc1ccc(C)c(OCCCC(C)(C)C(=O)O)c1`: the cell viability is 0.985 ± 0.092 in assay [1], 0.986 ± 0.034 in assay [2] and 1.01 ± 0.015 in assay [3]. In addition, the entries for the “TCF/Wnt firefly luciferase reporter signal” value in assay [4] and in assay [5] were 1.015 ± 0.0071 and 1.06 ± 0.05, respectively.

For the compound `NCCCC[C@H](N[C@@H](CCc1ccccc1)C(=O)O)C(=O)N1CCC[C@H]1C(=O)O`, the cell viability was determined as 1.03 ± 0.05 in assay [1], 1.01 ± 0.07 in assay [2] and 1.003 ± 0.0099 in assay [3]. Moreover, the entries for the “TCF/Wnt firefly luciferase reporter signal” value in assay [4] and in assay [5] were 0.9065 ± 0.00071 and 0.827 ± 0.069, respectively.
